# Assay outcomes as filed in PubChem.
# Shown is part of a subset that was picked to be rich in hits.
# Pf apPOL inh: Pf-apPOL DNA polymerase inhibition; Recombinant Pf-apPOL, molecular beacon fluorescence, 1.5 h; inhibition, % at 10 µM; 0.25% of 210,000 active
# mHTT CaM bind: mHTT-calmodulin interaction abrogation; AlphaScreen His-mHTT/GST-CaM binding, luminescence; inhibition, % at 15 µM; 3.6% of 190,000 active;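 also: 0% = both proteins with DMSO and 100% = one protein alone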
# Target sequence (P42858 whole entry, looked up, stated change not applied): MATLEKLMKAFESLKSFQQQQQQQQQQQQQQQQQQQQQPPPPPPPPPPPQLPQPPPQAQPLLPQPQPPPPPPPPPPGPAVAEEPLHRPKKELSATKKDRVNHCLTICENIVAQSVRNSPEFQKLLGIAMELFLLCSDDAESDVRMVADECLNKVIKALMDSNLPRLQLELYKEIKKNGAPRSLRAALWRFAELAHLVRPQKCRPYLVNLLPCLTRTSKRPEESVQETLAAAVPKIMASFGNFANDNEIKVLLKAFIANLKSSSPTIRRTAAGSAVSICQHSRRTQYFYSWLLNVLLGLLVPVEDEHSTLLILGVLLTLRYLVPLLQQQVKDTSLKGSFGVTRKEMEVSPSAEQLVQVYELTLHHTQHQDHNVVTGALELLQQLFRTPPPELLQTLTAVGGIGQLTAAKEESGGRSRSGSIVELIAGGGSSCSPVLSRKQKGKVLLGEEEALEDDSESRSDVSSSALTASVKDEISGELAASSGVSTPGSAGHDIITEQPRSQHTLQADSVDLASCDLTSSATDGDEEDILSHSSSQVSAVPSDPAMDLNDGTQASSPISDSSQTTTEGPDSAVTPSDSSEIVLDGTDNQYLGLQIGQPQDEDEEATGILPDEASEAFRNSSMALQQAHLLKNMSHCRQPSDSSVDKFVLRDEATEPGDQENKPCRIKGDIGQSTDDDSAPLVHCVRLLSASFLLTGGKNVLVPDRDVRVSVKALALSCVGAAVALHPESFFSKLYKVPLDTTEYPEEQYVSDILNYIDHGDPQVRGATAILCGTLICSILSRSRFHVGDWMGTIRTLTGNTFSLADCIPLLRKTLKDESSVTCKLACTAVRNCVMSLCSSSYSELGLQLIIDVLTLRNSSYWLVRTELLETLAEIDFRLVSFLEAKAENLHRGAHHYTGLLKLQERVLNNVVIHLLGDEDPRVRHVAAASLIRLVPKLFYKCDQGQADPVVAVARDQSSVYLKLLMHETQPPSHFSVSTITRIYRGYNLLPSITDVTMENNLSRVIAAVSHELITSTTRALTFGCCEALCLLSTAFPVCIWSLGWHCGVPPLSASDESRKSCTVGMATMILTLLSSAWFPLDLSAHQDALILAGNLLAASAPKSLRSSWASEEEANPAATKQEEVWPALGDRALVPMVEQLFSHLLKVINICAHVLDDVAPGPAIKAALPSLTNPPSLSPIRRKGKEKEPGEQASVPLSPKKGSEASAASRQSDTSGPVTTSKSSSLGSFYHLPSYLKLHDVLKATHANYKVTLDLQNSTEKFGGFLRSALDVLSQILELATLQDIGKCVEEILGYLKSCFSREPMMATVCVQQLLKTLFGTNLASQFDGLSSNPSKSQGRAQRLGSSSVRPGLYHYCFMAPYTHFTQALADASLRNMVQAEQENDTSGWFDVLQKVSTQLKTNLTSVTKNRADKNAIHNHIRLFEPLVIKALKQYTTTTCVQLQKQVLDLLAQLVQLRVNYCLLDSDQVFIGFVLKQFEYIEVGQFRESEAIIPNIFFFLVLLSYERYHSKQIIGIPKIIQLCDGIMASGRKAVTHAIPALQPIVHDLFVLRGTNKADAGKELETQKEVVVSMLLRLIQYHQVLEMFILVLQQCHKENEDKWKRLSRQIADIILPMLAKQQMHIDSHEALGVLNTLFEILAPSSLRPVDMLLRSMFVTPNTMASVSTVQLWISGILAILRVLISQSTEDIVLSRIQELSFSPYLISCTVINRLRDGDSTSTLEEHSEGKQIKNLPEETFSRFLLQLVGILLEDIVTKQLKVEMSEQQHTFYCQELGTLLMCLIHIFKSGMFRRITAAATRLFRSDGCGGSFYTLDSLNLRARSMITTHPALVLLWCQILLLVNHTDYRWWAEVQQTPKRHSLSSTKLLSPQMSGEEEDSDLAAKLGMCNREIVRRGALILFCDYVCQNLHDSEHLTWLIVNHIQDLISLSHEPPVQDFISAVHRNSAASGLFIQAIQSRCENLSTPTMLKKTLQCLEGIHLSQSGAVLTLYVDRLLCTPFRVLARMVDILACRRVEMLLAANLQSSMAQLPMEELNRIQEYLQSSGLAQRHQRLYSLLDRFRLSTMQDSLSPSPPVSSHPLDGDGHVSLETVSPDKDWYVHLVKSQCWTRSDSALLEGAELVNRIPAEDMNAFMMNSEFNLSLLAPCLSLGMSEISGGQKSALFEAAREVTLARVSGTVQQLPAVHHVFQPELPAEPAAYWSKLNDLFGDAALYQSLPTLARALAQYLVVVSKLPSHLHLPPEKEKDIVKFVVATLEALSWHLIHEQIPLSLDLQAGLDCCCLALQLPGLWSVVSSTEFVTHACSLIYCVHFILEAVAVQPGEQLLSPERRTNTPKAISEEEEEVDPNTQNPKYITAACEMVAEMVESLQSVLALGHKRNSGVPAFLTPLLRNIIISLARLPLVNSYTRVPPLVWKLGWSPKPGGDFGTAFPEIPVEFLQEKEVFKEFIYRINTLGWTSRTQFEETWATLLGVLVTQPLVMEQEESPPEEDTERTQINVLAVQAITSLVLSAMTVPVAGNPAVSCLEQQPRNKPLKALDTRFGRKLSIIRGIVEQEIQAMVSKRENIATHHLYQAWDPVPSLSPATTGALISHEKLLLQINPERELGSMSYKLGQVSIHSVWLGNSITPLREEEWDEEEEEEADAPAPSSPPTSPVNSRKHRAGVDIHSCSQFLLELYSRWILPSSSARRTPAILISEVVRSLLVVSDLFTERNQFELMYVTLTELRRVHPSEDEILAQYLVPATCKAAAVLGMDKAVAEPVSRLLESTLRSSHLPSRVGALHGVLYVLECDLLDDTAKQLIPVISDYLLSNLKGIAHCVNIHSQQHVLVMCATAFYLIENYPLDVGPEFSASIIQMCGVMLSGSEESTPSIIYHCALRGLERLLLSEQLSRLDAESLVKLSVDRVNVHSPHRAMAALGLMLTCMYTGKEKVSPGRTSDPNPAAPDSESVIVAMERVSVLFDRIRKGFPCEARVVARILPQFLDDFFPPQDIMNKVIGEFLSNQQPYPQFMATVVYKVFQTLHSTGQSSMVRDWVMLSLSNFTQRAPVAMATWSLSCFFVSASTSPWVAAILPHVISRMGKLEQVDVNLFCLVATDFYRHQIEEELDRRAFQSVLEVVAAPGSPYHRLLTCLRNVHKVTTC
# Starred values were filed as active, the others as inactive; . = no result given. Rule as the data show it: active = inhibition above about 50%; inactive = the rest.
SMILES,Pf apPOL inh,mHTT CaM bind
O=C(CSc1nc2[nH]ncc2c(=O)n1-c1ccccc1)Nc1ccc(C(F)(F)F)cc1,-5,37
COc1cccc(C(CC(=O)N2CCCC2)c2cnc3n2C(C)CCC3)c1 (configuration not stated),-5,-1
O=C(NC(Nc1cccc([N+](=O)[O-])c1)C(Cl)(Cl)Cl)c1cccc(Cl)c1 (configuration not stated),-1,86*
CCN(CC)c1ccc(/C=C2/C(=O)ON=C2C)cc1,0,50*
Cc1ccccc1NC(=O)C1CCCN(C(=O)c2cccc(C(F)(F)F)c2)C1 (configuration not stated),-4,26
COc1ccc(CCN2C(=O)CC(Cc3ccc(Br)cc3)C2=O)cc1OC (configuration not stated),-9,10
CCc1ccc(-n2c(O)cnc2Nc2nc(C)cc(C)n2)cc1,-8,6
CSc1ccc(C2CC(=O)Nc3c2c(C)nn3-c2nc3ccccc3s2)cc1 (configuration not stated),-3,-4
COc1cc(S(=O)(=O)NCc2cccnc2)ccc1Cl,-3,-1
C=C(C)COc1ccc2c(=O)c(Oc3ccccc3OCC)c(C)oc2c1,-8,-14
Cc1ccc(S(=O)(=O)Nc2cccc(C(=O)O)c2)cc1C(N)=O,-4,-1
O=C(CN(c1ccccc1F)S(=O)(=O)c1ccccc1)N1CCOCC1,-2,-1
CC(=O)N(Cc1ccc2c(c1)CN(C(=O)C(C)(C)C)CCO2)c1ccc(C)cc1,-7,73*
Fc1ccccc1Nc1ncc2c(n1)CCN(Cc1ccc3c(c1)OCCO3)C2,-4,19
CC1CCCC(Nc2ccc(N3C(=O)CCC3=O)cc2[N+](=O)[O-])C1C (configuration not stated),-16,42
COc1cc(OC)cc(C(=O)n2nnc3ccccc32)c1,-2,1
CCCCNC(=O)c1c(Cl)nc(Cl)c([N+](=O)[O-])c1Cl,-5,94*
COCCn1cc2c3c(cccc31)CN(C(=O)c1ccccc1F)CC2,-4,37
CN(C)CCNC(=O)C1CCN(c2nc3ccccc3o2)CC1,-16,1
Cc1cc(-c2nnc(NC(=O)c3nc4ccccc4s3)o2)n(C)n1,5,-10
Cn1nc(NC(=O)c2ccc(F)cc2Cl)c2c1NC(=O)CC2c1ccco1 (configuration not stated),-4,-10
CC(Oc1cc2oc(=O)cc(-c3ccccc3)c2cc1Cl)C(=O)O (configuration not stated),-1,100*
Cc1ccc(C2Cn3nnc(C(=O)N4CCN(C(=O)c5ccccc5F)CC4)c3CO2)cc1 (configuration not stated),-3,-1
CC[C@@H]1C(=O)[C@H](Cc2ccccc2)[C@H]2CCCC(=O)N3CC[C@@H]1[C@@H]23,-1,17
Cc1nc(N=C(N)Nc2ccc(F)cc2)[nH]c(=O)c1C,-1,-3
SMILES,Pf apPOL inh,mHTT CaM bind
Cc1ccc(C)c(-c2csc(=Nc3ccccc3)n2CCCO)c1,-3,100*
COc1cccc(Oc2c(C)oc3cc(O)ccc3c2=O)c1,2,-2
COc1ccc(OC)c(CN2CCc3nc(Nc4ccc(F)cc4)ncc3C2)c1,-2,61*
O=C(NCc1ccc(F)cc1)N1CCn2cccc2C1Cc1ccccc1 (configuration not stated),-5,22
c1ccc(-n2cnnc2C2CCCN(Cc3ccccn3)C2)cc1 (configuration not stated),-28,87*
CCOC(=O)N1CCN(Cc2cncc(-c3ccccc3)c2)CC1,-8,32
O=C(c1cc(C2CC2)n(C2CCS(=O)(=O)C2)n1)N1CCN(c2cccc(Cl)c2)CC1 (configuration not stated),-3,84*
C(=Nc1ccccc1)C1=C(c2ccccc2)SC(c2ccccc2)C(Cc2ccccc2)=C1 (configuration not stated),.,15
COc1ccc(S(=O)(=O)N2CCCC2CNC(=O)c2ccc(C(F)(F)F)cc2)cc1 (configuration not stated),-2,45
CCOc1ccc(-c2[nH]nc3c2C(c2cn[nH]c2-c2ccc(F)cc2)C(C#N)=C(N)O3)cc1 (configuration not stated),-6,41
O=C(O)c1ccccc1C(=O)Nc1cc(C(F)(F)F)ccc1N1CCCC1,-8,.
N#CC1=C(N)N(c2ccc(Cl)cc2)C2=C(C(=O)CCC2)C1c1cccnc1 (configuration not stated),-1,1
Cc1nc(C)c(-c2csc(Nc3ccc([N+](=O)[O-])cc3)n2)s1,1,36
Oc1c(Cl)cc(Cl)cc1C=Nc1ccc2oc(-c3cccnc3)nc2c1,-3,-5
O=S(=O)(c1ccccc1)N1CCC2(CC1)NCCN=C2NC1CCCC1,0,2
Oc1ccc(C2Oc3ccccc3C3CC(c4cccs4)=NN32)c(O)c1 (configuration not stated),9,64*
O=C(O)/C=C/c1cccc(N=Cc2ccc([N+](=O)[O-])o2)c1,-2,71*
O=C(C1C2C=CC3(CN(Cc4ccccc4Cl)C(=O)C13)O2)N1CCCC1 (configuration not stated),-12,4
COc1ccccc1C1SCCN1S(=O)(=O)c1cccc(C)c1 (configuration not stated),3,-3
COc1cccc(C2=NN(C(=O)CN3CCCCC3)C(c3ccccc3C)C2)c1 (configuration not stated),-5,61*
O=c1[nH]c2ccccc2nc1CN1CCN(c2cccc(Cl)c2)CC1,1,-9
O=C(COc1nsnc1N1CCOCC1)Nc1ccccc1,3,0
